JMJD2A Tudor = qHTS Assay for Inhibitors of JMJD2A-Tudor Domain | hit rate 4.4% among 390,000 | AID 504339, 2011 | AlphaScreen JMJD2A-Tudor / H3K4me3 peptide binding | Potency, µM (doses to about 114 µM), inactives show at the highest dose activity change, negative = inhibition, hits mostly inhibitors; also: % is scaled to controls: 0 for no effect and ±100 for the full control effect; nearly all actives have a fitted effect of over 50% in size
Target sequence (O75164 whole entry, looked up, the tested form may be a part): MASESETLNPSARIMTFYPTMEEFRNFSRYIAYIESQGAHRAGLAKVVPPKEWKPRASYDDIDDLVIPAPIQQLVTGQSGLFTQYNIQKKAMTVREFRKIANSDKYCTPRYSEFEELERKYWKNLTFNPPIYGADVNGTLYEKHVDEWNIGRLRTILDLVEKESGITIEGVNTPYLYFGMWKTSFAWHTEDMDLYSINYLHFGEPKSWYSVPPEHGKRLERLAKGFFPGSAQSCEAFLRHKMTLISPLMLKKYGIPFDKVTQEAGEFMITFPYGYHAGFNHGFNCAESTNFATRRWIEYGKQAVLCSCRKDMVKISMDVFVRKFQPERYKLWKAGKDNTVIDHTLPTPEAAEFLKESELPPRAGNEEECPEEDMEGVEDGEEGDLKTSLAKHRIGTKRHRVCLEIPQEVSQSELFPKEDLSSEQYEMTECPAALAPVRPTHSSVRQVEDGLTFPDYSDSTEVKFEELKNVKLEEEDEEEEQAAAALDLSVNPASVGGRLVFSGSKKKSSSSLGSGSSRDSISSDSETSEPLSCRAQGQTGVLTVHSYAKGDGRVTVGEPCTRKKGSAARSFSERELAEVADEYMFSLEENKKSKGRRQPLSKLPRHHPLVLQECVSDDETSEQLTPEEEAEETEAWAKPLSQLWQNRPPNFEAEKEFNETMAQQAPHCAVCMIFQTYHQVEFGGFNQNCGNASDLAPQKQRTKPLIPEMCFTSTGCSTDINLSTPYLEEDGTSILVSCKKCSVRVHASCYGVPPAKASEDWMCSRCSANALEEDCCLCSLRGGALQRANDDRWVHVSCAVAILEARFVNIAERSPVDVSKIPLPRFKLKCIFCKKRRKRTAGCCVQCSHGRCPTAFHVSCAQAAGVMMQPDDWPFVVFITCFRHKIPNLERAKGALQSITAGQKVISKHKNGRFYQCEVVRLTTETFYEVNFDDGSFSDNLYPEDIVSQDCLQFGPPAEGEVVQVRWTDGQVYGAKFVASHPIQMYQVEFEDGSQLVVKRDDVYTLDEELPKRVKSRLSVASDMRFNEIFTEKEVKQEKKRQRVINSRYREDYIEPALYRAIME
G9a block = qHTS Assay for Inhibitors of Histone Lysine Methyltransferase G9a; hit rate 8.8% among 350,000; Potency, µM (titrated, usually from 102 µM), for the others: at the top dose activity, negative = inhibition, actives largely listed as inhibitors; G9a H3K9 monomethylation, AlphaScreen, 2 h; AID 504332, 2011; also: % is scaled to controls: 0 for no effect and ±100 for the full control effect; nearly all actives have a fitted effect of over 75% in size
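G9a (20 nM) preincubated 15 min RT with compounds, then 500 nM biotinylated H3K9 peptide and 20 uM SAM added; 2 h RT reaction. Monomethyl-H3K9 product detected by AlphaScreen with anti-H3K9me1 antibody, streptavidin donor and anti-rabbit IgG acceptor beads.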
BAZ2B block = qHTS Assay for Inhibitors of BAZ2B. Bromodomain adjacent to zinc finger domain protein 2B (Homo sapiens), Q9UIF8. AlphaScreen BAZ2B-H3K14Ac peptide displacement. Potency, µM (top dose mostly 114 µM), for inactives: at the top dose activity change, negative = inhibition, most hits filed as inhibitors. hit rate 4.4% among 360,000. AID 504333, 2011; also: % is scaled to controls: 0 for no effect and ±100 for the full control effect; nearly all actives have a fitted effect of over 60% in size
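Inhibition is scored as reduced AlphaScreen emission. The BAZ2B/b-H3(5-23)K14Ac complex (50 nM each) in PBS pH 7.4, 0.01% Tween-20 meets compound (up to 110 uM) for 30 min at RT before bead addition.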
HP1b binding inh = HTS for Inhibitors of HP1-beta Chromodomain Interactions with Methylated Histone Tails | AlphaScreen HP1-beta / biotin-H3K9me3 peptide binding | Potency, µM (doses to about 114 µM), inactives show top-dose activity change, negative = inhibition, hits mostly inhibitors | hit rate 0.56% among 390,000 | AID 540317, 2011; also: nearly all actives have a fitted effect of over 70% in size
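HP1-beta protein (50 nM final) preincubated 30 min at room temperature with biotinylated H3(1-18)K9me3 peptide (50 nM) in PBS pH 7.4, 0.01% Tween-20, then compound added for 30 min. AlphaScreen streptavidin donor/nickel chelate acceptor beads (10 ug/mL final), 30 min dark, luminescence read.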
Sfp PPTase inh = qHTS Assay for Inhibitors of Bacillus subtilis Sfp phosphopantetheinyl transferase (PPTase); 4'-phosphopantetheinyl transferase ffp (Bacillus subtilis), Q9F4F7; Biochemical Sfp PPTase activity, qHTS; Potency, µM, for inactives: largest response in the series, negative = inhibition, actives largely listed as inhibitors; hit rate 3.5% among 310,000; AID 1490, 2009;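 also: the enzyme is Sfp with the accession as filed and its product quenches rhodamine fluorescence; 0% = enzyme reaction without inhibitor and -100% = no enzyme wells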
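Reaction rates are the 30-min fluorescence difference (ex 525, em 598 nm) in wells containing 15 nM Sfp, 5 uM rhodamine-CoA and 12.5 uM BHQ-2-YbbR at pH 7.6 with 10 mM MgCl2.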
L3MBTL1 block = qHTS Assay for the Inhibitors of L3MBTL1; Lethal(3)malignant brain tumor-like protein 1 (Homo sapiens), Q9Y468; AlphaScreen L3MBTL1–H3K9me1 peptide binding; Potency, µM (highest dose often 57.1 µM), for inactives: at the highest dose activity, negative = inhibition, actives largely listed as inhibitors; hit rate 0.66% among 230,000; also: % is scaled to controls: 0 for no effect and ±100 for the full control effect; nearly all actives have a fitted effect of over 60% in size
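AlphaScreen proximity signal between nickel-chelate acceptor and streptavidin donor beads (final 10 ug/mL) reports binding of 50 nM L3MBTL1 to 75 nM biotin-H3 K9me1 peptide; complex incubated with compounds 30 min at room temperature; cefsulodin titration as control.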
Active calls of the source: *; ? = inconclusive; . = no result shown; ! = not confirmed by another sample; [ ] = dose if it differs, or a comment. Only some compounds are listed: those with a hit (about 12% of all), similar ones and a draw of the others. Calls follow the shape of the dose curve; as a rule, active = well fitted curve in the direction sought with a large enough effect; inconclusive = small, poorly fitted or top-dose-only effect, or another doubt; inactive = no such curve, though single readings can be large; an effect the other way counts as inactive or inconclusive. Potency is read from the fitted curve at half-maximal effect.

SMILES	JMJD2A Tudor	G9a block	BAZ2B block	HP1b binding inh	Sfp PPTase inh	L3MBTL1 block
COc1ccc(CCNC(=O)c2ccc3c(c2)N(Cc2c(F)cccc2Cl)C(=O)CS3)cc1OC	-1.8%	1.3%[59 µM]	-31.4%	47.7%	.	.
Cc1cc(C)cc(OCC(=O)NNC(=S)NC(=O)C2CC2)c1	-33.8%	20µM*	4.2%	25.1%	24.5%	.
Cc1ccc(-c2csc3nc(CSc4nnc(-c5ccc(Cl)cc5)n4C)[nH]c(=O)c23)cc1	-23.5%	22.4µM*	-0.4%	-2.1%	14.4%	8.5%
CS(=O)(=O)N1CCN(c2ccc(NC(=S)NC(=O)c3cccs3)cc2)CC1	-15.6%	.	5.1%	20.5%	8.4%	12.1%
N#Cc1nc(NCC(F)F)c2ncn(-c3cc(F)cc(F)c3)c2n1	-9.6%	.	.	.	.	.
CSc1cccc(NC(=O)C2CC(=O)N(Cc3ccccc3)C2)c1 (configuration not stated)	-14.5%	44.7µM*	-19.1%	38.4%	9.2%	.
O=C(CSc1nc2cc(Cl)ccc2s1)NC(=O)NCc1ccco1	?	-4.7%[59 µM]	-12.0%	-2.7%	89.1µM*	?
CCCCn1c(NC(C)=O)c(C#N)c2nc3ccccc3nc21	10.5%	?	-5.6%	27.8%	-5.9%	-2.6%
Cc1nnc(NC(=O)C2CCN(S(=O)(=O)c3cc([N+](=O)[O-])ccc3Cl)CC2)o1	10µM*	?	15.8µM*	26.8%	.	25.1µM*
CCOC(=O)N=Nc1c(O)n(CC)c2ccccc12	-17.5%	?	-11.3%	24.7%	8.2%	0.6%
Cc1sc(NC(=O)CCl)c(C(=O)c2ccccc2)c1C	20µM*	?	?	?	22.4µM*	-22.9%
Cc1c(-c2ccccn2)c(=O)[nH]n1-c1ccc(F)cc1	?	-29.1%	50.1µM*	28.5%	21.7%	-18.5%
Cc1ccc(NC(=O)CN(C)C(=O)c2ccc(S(=O)(=O)N(C)c3ccccc3)cc2)cc1	-6.2%	56.2µM*	-8.7%	24.5%	3.9%	3.9%
Cc1cc(C(=O)c2cccs2)c(N)s1	?	39.8µM*	-55.4%	?	50.1µM*	-5.0%
CN(C(=O)c1cc2nc(-c3ccco3)cc(C(F)(F)F)n2n1)C1CCCCC1	5.5%	56.2µM*	12.7%	15.9%	50.1µM*	23.0%
CCNC(=S)NNc1nc(N2CCCCC2)nc(N2CCOCC2)n1	-8.3%	?	.	-6.3%	11.2µM*	.
CCN(C(=O)c1cccs1)c1nnc(-c2ccncc2)s1	-7.3%	-34.1%[59 µM]	8.0%	19.6%	13.6%	1.5%
OCCCn1c(-c2ccccc2)csc1=Nc1ccccc1	?	22.4µM*	56.2µM*	?	7.6%	.
Cn1c(=O)c(=O)n(C)c2cc(S(=O)(=O)N3CCCC3C(=O)Nc3cccc(F)c3)ccc21 (configuration not stated)	-10.9%	-29.4%[59 µM]	-1.0%	32.2%	.	.
CC(=Nc1ccccc1)C1=C(O)CC(C)(C)CC1=O	-7.9%	0.4%	-5.6%	23.6%	6.6%	.
NCCC[C@@H](CC(=O)N[C@@H]1CCNC[C@H]1C(=O)N[C@H](CC(=O)N[C@@H](CCC(=O)O)CC(=O)O)Cc1ccccc1)NC(=O)C[C@H](Cc1c[nH]c2ccccc12)NC(=O)[C@@H]1CNCC[C@H]1N	.	.	.	.	-7.6%	.
Cc1oc2ncnc(N3CCOCC3)c2c1C(=O)Nc1ccc(Br)cc1F	-10.6%	13.3%[59 µM]	12.5%	24.2%	.	.
Cn1nnnc1SCCCNCc1cccc(OCc2ccc(F)cc2)c1	-10.9%	-30.4%[59 µM]	-18.7%	21.3%	.	.
O=C(/C=C/c1ccco1)NCc1ccc2c(c1)OCO2	-9.7%	20µM*	-13.1%	15.9%	?	-25.3%
Cc1cc(F)ccc1NC(=O)CN1C(=O)CCc2cc(S(=O)(=O)N3CCOCC3)ccc21	2.3%	5.7%[12.7 µM]	-2.6%	25.1%	.	.
SMILES	JMJD2A Tudor	G9a block	BAZ2B block	HP1b binding inh	Sfp PPTase inh	L3MBTL1 block
COc1ccc(NC(=O)c2cc(S(=O)(=O)N3CCCC(C)C3)cn2C)c(OC)c1 (configuration not stated)	-34.5%	12.1%[59 µM]	?	5.9%[57 µM]	.	.
CCOC(=O)c1cnc2ccc(Cl)cc2c1Nc1ccc(N2CCOCC2)cc1	35.5µM*	7.08µM*	14.1µM*	?	.	.
Cc1occc1C(=O)N/N=C/C1=C(N2CCOCC2)C(=C\c2ccc(Cl)cc2)/CC1	-7.0%	21.3%	11.0%	54.3%	18.0%	4.9%
COc1ccc(C2Nc3ccccc3C(=O)N2CCc2ccccc2)cc1COc1ccc(NC(C)=O)cc1 (configuration not stated)	-29.9%	.	.	.	.	.
O=C1/C(=C\c2ccc(O)cc2)SC(=S)N1c1cccnc1	?	31.6µM*	?	-12.0%	-28.2%	-0.2%
COc1ccc(NC(=O)c2cc(C3CC3)nc3c2c(C)nn3-c2ccc(C)cc2)cc1OC	-12.6%	-2.5%[59 µM]	20.2%[57.1 µM]	58.1%	.	.
COc1ccc(-c2ccc(-c3noc(-c4ccco4)n3)c(OC)n2)cc1	3.2%	-0.3%[59 µM]	4.3%	39.3%	11.5%	17.5%
Cc1ccc(/C=C2\SC(N3CCCC3)=NC2=O)cc1	.	5.0%	-2.5%	.	13.6%	-4.7%
COc1ccc(NC(=O)C(Cc2ccccc2)n2cccc2)c(OC)c1 (configuration not stated)	-26.3%	?	35.5µM*!	-4.4%[57 µM]	-4.3%	.
Cc1ccc(-c2nnn3c2nc(NCc2ccc4c(c2)OCO4)c2ccccc23)cc1	0.0%	6.8%[59 µM]	2.5%	37.3%	.	.
COc1cccc(NC(=O)CN(C)C(=O)c2cccc(S(=O)(=O)N3c4ccccc4CC3C)c2)c1 (configuration not stated)	-27.0%	15.8µM*	2.4%	10.2%	.	-9.0%
O=C(CCCn1c(=O)c2cccn2c2cccnc21)Nc1ccccc1Br	-19.0%	3.4%[59 µM]	0.0%	11.1%	.	.
CCN(CC)c1ccc(CNc2ccc3c(c2)ncn3C(C)(C)C)cc1	14.1µM*	14.1µM*	11.2µM*	?	?	.
Cc1ccccc1NC(=O)C1CCN(S(=O)(=O)c2ccccc2)CC1	-15.9%	1.1%[59 µM]	0.4%	28.6%	.	.
O=C(CSc1nc2cc(Cl)c(Cl)cc2[nH]1)c1ccc2c(c1)OCO2	-6.6%	11.2µM*	13.5%	25.7%	?	-14.9%
CN1C(=O)Cc2cc(S(=O)(=O)NCc3ccc(Cl)cc3)ccc21	2.9%	?	1.0%	33.4%	.	.
COc1ccc(CNc2nc(-c3ccco3)nn2C(=O)CC(C)C)cc1	14.2%	-42.7%[59 µM]	-20.2%	20.7%	.	.

Screening results as filed in PubChem BioAssay.
